HSF-1 act: increases HSF-1 driven luciferase reporter signal; NIH3T3-HGL HSF-1 luciferase reporter, MG132, 8 h; 100% = twice DMSO control signal; activation, % at 9 µM; hit rate 1.7% among 300,000; AID 504408;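 active = mean replicate activation of at least 50% with a set share of replicates each reaching 50%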;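 also: 0% = median of the neutral control wells and 100% = twice that signal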
NR0B1 inh: inhibits human nuclear receptor DAX1; P51843; inhibition, % at 6.75 µM; HEK293 Gal4-DAX1 luciferase reporter, luminescence; hit rate 0.99% among 340,000; AID 504766;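 active = inhibition above the mean over all tested compounds plus 3 SD, cut at about 4.2% in these data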;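 also: 0% = DAX1-transfected cells with DMSO and 100% = empty-vector control cells with DMSO; inhibition shows as a rise in luminescence from relieved DAX1 repression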
AHR activator: human AHR activation | P35869 | AHR-responsive luciferase reporter cells, luminescence | activation, % at 5 µM | hit rate 2.5% among 320,000 | AID 2796; in the data active = activation above about 47%;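 also: 0% = vehicle wells and 100% = reference agonist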
Target sequence (P35869 whole entry, looked up): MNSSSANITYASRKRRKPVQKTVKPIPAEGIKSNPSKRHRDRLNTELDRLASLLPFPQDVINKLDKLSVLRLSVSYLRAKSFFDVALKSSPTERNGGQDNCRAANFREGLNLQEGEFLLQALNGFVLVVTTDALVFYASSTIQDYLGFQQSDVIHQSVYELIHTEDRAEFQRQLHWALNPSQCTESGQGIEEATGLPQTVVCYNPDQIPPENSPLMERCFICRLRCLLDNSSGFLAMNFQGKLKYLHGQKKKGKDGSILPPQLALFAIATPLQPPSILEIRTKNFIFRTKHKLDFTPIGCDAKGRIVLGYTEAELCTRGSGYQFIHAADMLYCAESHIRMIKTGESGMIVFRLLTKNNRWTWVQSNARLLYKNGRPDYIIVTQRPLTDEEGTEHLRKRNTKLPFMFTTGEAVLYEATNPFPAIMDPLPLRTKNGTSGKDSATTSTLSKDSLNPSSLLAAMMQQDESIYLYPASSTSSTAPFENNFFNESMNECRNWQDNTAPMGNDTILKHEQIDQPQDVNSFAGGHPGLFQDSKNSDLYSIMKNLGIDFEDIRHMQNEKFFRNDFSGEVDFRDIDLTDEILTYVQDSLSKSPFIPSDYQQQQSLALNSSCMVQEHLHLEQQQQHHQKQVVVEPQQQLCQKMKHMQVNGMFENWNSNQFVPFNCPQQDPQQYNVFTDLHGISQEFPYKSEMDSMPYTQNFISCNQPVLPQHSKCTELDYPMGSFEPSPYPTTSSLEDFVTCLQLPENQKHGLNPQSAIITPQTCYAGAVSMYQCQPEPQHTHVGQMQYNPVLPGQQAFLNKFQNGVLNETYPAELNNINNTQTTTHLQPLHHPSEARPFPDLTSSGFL
HSF1 inh: HSF1 inhibition | NIH3T3-HGL HSE-luciferase, MG132-induced, luminescence 8 h; active compounds read low | activity change, negative = inhibition, % at 7.5 µM (by protocol) | hit rate 0.77% among 300,000 | AID 2098;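 active = more than half of replicate wells show activity change below -50%, luminescence cut by over half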;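 also: luciferase reports HSF-1 transcriptional activity via heat shock element; 0% = median of DMSO wells and -100% = zero luminescence signal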
FXN GAA850 act: frataxin GAA850 promoter activation | hit rate 0.56% among 360,000 | AID 540364 | HEK293 lucGAA850 FXN promoter luciferase reporter, 24 h; percent of 10 µM SAHA response | activation, % at 6 µM;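 active = activation above the average of all compounds screened plus 3 SD, cutoff fixed separately per campaign, cut at about 7.5% in these data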;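 also: 0% = DMSO wells and 100% = 10 µM SAHA wells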
HSP90 refold inh: inhibitors of HSP90 luciferase refolding in rabbit reticulocyte lysate; inhibition, % at 5.6 µM; luciferase refolding luminescence, 3 h; AID 1789; hit rate 0.91% among 290,000;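 active = inhibition above the screen-wide mean plus 3 SD, computed separately per campaign, cut at about 16% in these data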;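 also: 0% = DMSO wells and 100% = 60 µM geldanamycin wells; inhibitors lower the luminescence because luciferase stays unfolded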
Active calls of the source: *; / = no result given. A selection: hits, their analogues and other compounds. The true share with any hit is near 5.9%.

SMILES	HSF-1 act	NR0B1 inh	AHR activator	HSF1 inh	FXN GAA850 act	HSP90 refold inh
Cc1ccc(C(=O)NC(C#N)=C(Cl)Cl)cc1	151*	/	/	93	/	1
CCN(CC)S(=O)(=O)c1ccc(N2CC(C(=O)N3Cc4ccccc4CC3C(N)=O)CC2=O)cc1 (stereo not given)	/	-2	5	/	-1	/
CN(CCc1ccccn1)C(=O)c1cccnc1Oc1ccccc1	-9	6.4*	0	-3	1	1
O=C(NNC(=O)c1cc2cc3ccccc3nc2s1)c1cccc(Cl)c1	17	0	48*	-1	1	-2
Nc1ccc2nc(-c3cccs3)[nH]c2c1	10	3	21	1	5	-2
CC1CCN(c2ccccc2NC(=O)c2cc([N+](=O)[O-])ccc2N2CCOCC2)CC1	21	1	37	20	12*	-4
COc1ccc2c(C=O)cn(C)c2c1	-2	2	0	-12	-1	0
COc1ccc(CCNC(=O)Oc2ccccc2)cc1OC	0	0	0	-2	-1	1
C=C(C)c1cccc(C(C)(C)NC(=O)N2CCN(C(=O)OCC)CC2)c1	/	0	/	/	-2	/
CC1CC(C)CN(CC(=O)NNC(=O)COc2ccc(Cl)cc2)C1 (stereo not given)	/	-1	0	/	-1	/
N#Cc1ccccc1COC(=O)c1ccc(Br)o1	-7	0	0	-6	0	-1
Cc1c(C(=O)Nc2nnc(C(F)(F)F)s2)oc2ccccc12	20	0	13	2	-1	/
CCCn1c(NC(=O)c2cccc(S(=O)(=O)N3CCCC3)c2)nc2ccccc21	-52	-3	1	-54*	4	0
CN(C)/C=C/C(=O)c1cnc(-c2cccc(Cl)c2)s1	-13	3	4	-3	3	4
COc1cccc(OC)c1C(=O)Nc1nc2cc3c(cc2s1)OCO3	-1	-1	54*	-2	0	1
COc1ccc(Nc2nc(NCc3ccco3)nc(N)c2[N+](=O)[O-])cc1	66*	/	-4	24	5	6
O=C(NC1CCCC1)C(c1ccccn1)N(C(=O)c1csnn1)c1ccccc1Cl (stereo not given)	31	1	1	1	6	-1
Cc1c(C(=O)Nc2ccccn2)oc2c(Cl)cccc12	26	4	74*	3	3	/
Cc1cc(OCc2cc(C(=O)NC(C)c3c(C)nn(C)c3C)no2)cc(C)c1Cl (stereo not given)	54*	-1	3	36	2	-4
CC(=O)c1cn(CC(=O)Nc2ccccc2C)c2ccccc12	-83	-2	1	-80*	-2	0
O=C(NNC(=O)c1cc(S(=O)(=O)N2CCOCC2)ccc1Cl)c1ccc(F)cc1	/	0	/	/	0	/
Cc1ccc(S(=O)(=O)c2c(N)n(CCC(C)C)c3nc4ccccc4nc23)cc1	109*	1	2	53	-2	3
CCC1(C)Cc2c(sc3nc(NN)n(C)c(=O)c23)CO1 (stereo not given)	11	0	62*	7	-2	2
Cc1noc(C)c1COc1ccc(CC(=O)NC2CCCCCC2)cc1	11	4.7*	-2	14	3	1
CCCN(CCC)CCNC(=O)c1cc2c(-c3ccc(Cl)cc3)nn(C)c2s1	-1	1	39	-4	4	6
SMILES	HSF-1 act	NR0B1 inh	AHR activator	HSF1 inh	FXN GAA850 act	HSP90 refold inh
COc1cc2c(cc1OC)CN(CC(=O)Nc1ccccc1C#N)CC2	21	-1	50*	15	1	2
CCOc1ccc(NC(=O)CN(C)C(=O)C2CC(=O)N(Cc3ccco3)C2)cc1OCC (stereo not given)	/	1	-1	/	0	/
COc1ccc(NC(=O)Nc2ccc3c(c2)C(=O)N([C@H](C)CO)C[C@H](C)[C@@H](CN(C)S(=O)(=O)c2ccc(OC)cc2)O3)cc1	/	6.4*	0	/	1	/
c1ccc(OCCSc2nc3ccccc3[nH]2)cc1	38	4.7*	-4	26	3	0
c1ccc(SCc2nc(-c3ccncc3)no2)cc1	73*	2	11	44	3	-3
COc1ccc(Br)cc1/C=C/c1ccc2cccc(O)c2n1	-5	1	36	-7	2	-1
Fc1ccc(-c2noc(-c3ccc4c(c3)CCO4)n2)cc1	15	/	62*	-5	2	-1
c1ccc(CCNc2nc3ccccc3n3nnnc23)cc1	19	1	2	3	1	5
CNC(=O)C1CC(=O)N(c2ccc(OCC(=O)N3CCCC3)cc2)C1 (stereo not given)	54*	1	10	13	-1	-3
CC1(C)Cc2c(sc(NC(=O)c3ccc4ncsc4c3)c2C(N)=O)C(C)(C)N1	-54	1	16	-53*	6	12
COc1ccc(Nc2cc(C)nc3nc(C)nn23)c(OC)c1	-4	5.1*	12	-5	-1	9
Cc1[nH]c2ccccc2c1C(=O)CN1CCC(C)CC1	-3	1	56*	-4	1	1
CCOC(=O)c1c(C)[nH]c(C(=O)COC(=O)C2(C)CC2(Cl)Cl)c1C (stereo not given)	56*	0	4	21	5	1
Fc1ccc(C2CC(c3ccco3)=Nc3ccccc3S2)cc1 (stereo not given)	-8	7.0*	4	-9	2	5
C(=NN=C(NN=Cc1cccs1)NN=Cc1cccs1)c1cccs1	/	-1	/	/	1	/
CC1CCN(CC(=O)c2cccs2)CC1	-66	-1	4	-62*	3	-1
O=C(Nc1ccc2cccnc2c1)c1ccc(Br)cc1	15	3	50*	14	2	-3
Cc1ccc(S(=O)(=O)N(C)c2ccc(C(=O)NCc3ccccn3)cc2)cc1	14	-1	11	5	-1	-2
COc1cc(/C=C(/C#N)C(=O)Nc2cc(C(F)(F)F)ccc2Cl)ccc1OCC(=O)Nc1cccc(C(F)(F)F)c1	/	0	/	/	-1	/
O=C(NCCc1ccc(Cl)cc1Cl)c1cncc(Br)c1	9	1	6	5	0	-2
CC(C)c1ccc(C(=O)Nc2cccnc2)cc1	21	1	2	16	2	0
CCOc1ccc(C2c3c(oc4cc(C)c(C)cc4c3=O)C(=O)N2CCCN2CCOCC2)cc1 (stereo not given)	-5	1	3	-6	0	0
Cc1ccc(NC(=O)c2ccccc2F)c(NC(=O)c2ccccc2F)c1	24	7.6*	73*	3	4	/
Cc1[nH]n(-c2ccccc2)c(=O)c1N=Nc1nccs1	35	-2	86*	5	1	7
CCOC(=O)c1c(C)[nH]c(C)c1C(=O)Cn1nnc(-c2ccccc2C)n1	2	0	49*	2	2	2

Assay outcomes: PubChem, several laboratories
